According to PubChem BioAssay AID1259313 (Sanford-Burnham Center for Chemical Genomics, 2017):
Hit rate of the full screen: of about 340,000 compounds, about 8,500 (2.5%) were called active. Shown is part of a subset that was picked to be rich in actives. Values without a mark were called inactive.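 Rule for the calls: active = melting temperature shift of at least 10% of the positive control shift, at one fixed dose; inactive = the rest.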

These molecules were tested on Glutamate receptor ionotropic, NMDA 3A (GRIN3A) ligand-binding domain (assay: binders of NR3A ligand-binding domain, primary screen, biophysical, differential scanning fluorimetry, uHTS (AID 1259313)). Conditions: NR3A LBD differential scanning fluorimetry, at 25 µM, stronger effect = higher value, 0% = protein alone, 100% = glycine-bound protein.

| SMILES | Tm shift relative to glycine control |
| --- | --- |
| CCC(C(=O)OCC(=O)Nc1ccc(C(=O)Nc2ccc(OC)cc2)cc1)c1ccccc1 (stereo not given) | 22.5% (active) |
| COc1ccc2[nH]c3c(c2c1)CCN1C(=O)C(CC(=O)NCCCN(C)C)C[C@H](C(=O)N2CCOCC2)[C@@]31CCC1CCCC1 (stereo not given in full) | 0.34% |
| Cc1nc2ccc(NC(=O)C3CCCCC3)cc2s1 | -3.66% |
| CC1CCCN(S(=O)(=O)c2ccc(N(C(=O)c3cnccn3)C(C(=O)NC3CCCCC3)c3cccs3)cc2)C1 (stereo not given) | 1.68% |
| COc1ccc(NC(=O)CSCc2ccc([N+](=O)[O-])cc2)cc1OC | 4.6% |
| CCC(C)(C)n1nnnc1CN1CCN(c2nc3ccc(C)cc3cc2C#N)CC1 | 0.62% |
| Cc1noc(C)c1S(=O)(=O)NCCc1ccc(S(N)(=O)=O)cc1 | 5.94% |
| Cc1cc([N+](=O)[O-])c(NC2CCCCC2)c([N+](=O)[O-])c1 | 1.28% |
| Cc1ccc(OC(=O)CCC(=O)Nc2ccc(Br)cc2)cc1 | 0.17% |
| CC(C)OCCCNC(=O)C1CC(=O)N(C2CCCCCCC2)C1 (stereo not given) | 2.24% |
| Cc1cc(=O)oc2cc(OCC(=O)Nc3nnc(C4CC4)s3)ccc12 | -0.86% |
| COc1ccc(/C=C/c2nnc(NC(=O)C(C)C)s2)cc1 | 6.05% |
| COc1ccc(N2CCN(C(=O)[C@@H](NC(=O)c3cc(OC)cc(OC)c3)C(C)C)CC2)cc1 | -0.58% |
| COc1ccc2c(c1)C(SCC(=O)NCc1ccccc1)CC(C)(C)O2 (stereo not given) | -0.16% |
| C=CCN(c1ccc(Cl)cc1)S(=O)(=O)c1cccc(C(=O)OCC(=O)N(C)C)c1 | -2.3% |
| COC(=O)c1cn(CC(=O)NCc2cccs2)c2ccccc12 | 11.7% (active) |
| COc1ccc2[nH]cc(/C=C(/C#N)S(=O)(=O)c3ccccc3)c2c1 | 13.2% (active) |
| Cc1cc(C)cc(NC(=O)C(c2ccccc2)N2CCN(CC(=O)N3CCCC3)CC2)c1 (stereo not given) | -1.19% |
| O=C(Nn1c(SCc2ccc([N+](=O)[O-])cc2)nc2ccccc2c1=O)c1ccc(F)cc1 | 14.8% (active) |
| O=C(NCCc1c[nH]c2ccc(Cl)cc12)c1ccc([N+](=O)[O-])cc1 | 17.5% (active) |
| Cc1ccc2nsnc2c1NC(=O)c1ccccc1[N+](=O)[O-] | -9.29% |
| C/C(=N\N)c1c(-c2ccccc2)c2cc(Br)ccc2[nH]c1=O | -2.09% |
| Cc1ccc(CSc2nc3[nH]ncc3c(=O)[nH]2)cc1 | -1.69% |

| SMILES | Tm shift relative to glycine control |
| --- | --- |
| O=C(c1cc(-c2cccc(O)c2)on1)N1CCc2ccccc2C1 | -13.5% |
| O=C(C1CC1)N1CCN=C1SCc1ccc(Cl)cc1 | 11.7% (active) |
| C/C(CC(O)(/C=N/O)c1ccccc1)=N\O (stereo not given) | 1.21% |
| COC(=O)c1cccc(-n2[nH]nnc2=S)c1 | -0.34% |
| CCn1c(CSc2nc(C)cc(C)n2)nnc1SCC(N)=O | 1.48% |
| CCn1c(SCC(=O)c2ccc3ccccc3c2)nnc1-c1cccs1 | -0.65% |
| O=C(NCc1cccs1)c1ccc2c(c1)ncn2C1CCCC1 | -0.09% |
| Cc1nn(Cc2ccc(Cl)cc2)c(Cl)c1/C=N/NC(=O)c1cccnc1 | -6.33% |
| COC(=O)CNS(=O)(=O)c1ccc(Cc2ccc(S(=O)(=O)NCC(=O)OC)cc2)cc1 | 1.25% |
| O=C(Nc1ccc(Br)cc1)c1cccc(NC(=O)C2C3CC4OC(=O)C2C4C3)c1 (stereo not given) | -8.89% |
| CCCc1cc(C(=O)Nc2ccc(Cl)cn2)cs1 | 0.69% |
| COC(=O)c1cn(C)c2ccc(S(=O)(=O)N3CC(C)CC(C)C3)cc2c1=O (stereo not given) | 1.34% |
| CCN(CC)CCNCc1ccc(OCc2ccc(Cl)nc2)c(OC)c1 | 8.95% |
| CCOc1ccccc1NC(=S)C(=C([O-])c1ccc2c(c1)OCCO2)[n+]1ccc(CC)cc1 | -1.27% |
| CN(Cc1ccccc1)C(=O)CCNC(=O)Cn1cnc2ccccc2c1=O | 1.47% |
| NC1=NC(=O)S/C1=C\c1ccc(O)cc1 | 32.2% (active) |
| CCc1ccc2nc3sc(C(=O)Nc4nnc(CC)s4)c(N)c3cc2c1 | 2.24% |
| COc1ccc2[nH]c3c(c2c1)CCN1C(=O)C(CC(=O)NCc2cccc(C(F)(F)F)c2)C[C@H](C(=O)N2CCOCC2)[C@@]31C (stereo not given in full) | -2.74% |
| CCOC(=O)c1sc(=NC(=O)c2ccc(Br)cc2)n(C)c1C | -1.61% |
| O=C1CN(C(=O)CN2C(=O)NC3(CCCCC3)C2=O)c2ccccc2N1 | -0.31% |
| COC(=O)Nc1ncc(CN2C(=O)c3ccccc3C2=O)s1 | 13.7% (active) |
| O=C(COC(=O)c1ccccc1)Nc1ccccc1Sc1ccccc1 | 5.64% |
| COc1ccc(S(=O)(=O)Nc2ccccc2C(=O)N2CCCC2)cc1C | 2.36% |

| SMILES | Tm shift relative to glycine control |
| --- | --- |
| COc1ccc(CNC(=O)c2ccc(Br)s2)cc1OC | 1.11% |
| COc1cccc(/C=N/Nc2cc(C)nc(-c3ccccc3O)n2)c1O | 30.6% (active) |
| COc1ccc(CCn2nnnc2C(c2ccccc2)N2CCN(C)CC2)cc1OC (stereo not given) | 10.2% (active) |
| CN(C)C(=O)CCC(=O)N1CCCCC1C(=O)Nc1ccc(Oc2ccccc2F)cc1 (stereo not given) | -0.77% |
| O=C(NCCNc1ccc([N+](=O)[O-])cc1)c1cccc2c(Br)cccc12 | 23.8% (active) |
| Cc1ccc(O/C=C2\OC(=O)c3ccccc32)cc1 | 49.4% (active) |
| CCOC(=O)c1ccc(NC(=O)c2nc[nH]c2C(=O)NCc2ccccc2)cc1 | -1.27% |
| Cc1ccccc1Nc1nc(N)nc(COC(=O)CCC(=O)c2ccc(F)cc2)n1 | -0.42% |
| Cc1cc(C)cc(NC(=S)NCCc2c[nH]c3ccccc23)c1 | 20.2% (active) |
| O=C(NCc1ccccc1)c1ccc(S(=O)(=O)Nc2cccc(C(F)(F)F)c2)cc1 | 8.53% |
| Cc1ccc(S(=O)(=O)N2CCN(C(=O)c3cc(S(=O)(=O)N4CCOCC4)ccc3F)CC2)cc1 | -1.16% |
| Clc1cc(-c2ccc(/C=N/n3cnnc3)o2)ccc1Br | -26.7% |
| CC(=O)C(CC(=O)N1CCCC1)C(=O)Nc1ccc(Cl)cc1 (stereo not given) | -1.13% |
| O=C(NC(Cc1ccc(O)cc1)C(=O)O)/C(=C/c1ccccc1)NC(=O)c1ccccc1 (stereo not given) | -1.28% |
| O=C(N/N=C/c1ccc(Cl)cc1)c1nc2ccc([N+](=O)[O-])cc2c(=O)[nH]1 | 1.51% |
| Cc1ccc(NC(=O)c2sc3nc(N)c(C#N)cc3c2N)cc1 | 10.3% (active) |
| Cc1ccc(C)c(N2CCN(C(=O)CCCCCn3c(=S)[nH]c4ccc(N5CCOCC5)cc4c3=O)CC2)c1 | -2.75% |
| CCCN(C(=O)c1nc2nccc(C)n2n1)c1c(N)n(Cc2ccccc2)c(=O)[nH]c1=O | -5.77% |
| CCOc1cccc2cc(C(=O)OCC(=O)Nc3c(C)cccc3CC)c(=O)oc12 | -0.27% |
| Cc1cc(Cl)ccc1C(=O)C1CCCN(C(=O)CCN2CCCO2)C1 (stereo not given) | -1.36% |
| CC12CCC(C(=O)N(NC(=O)c3ccccc3O)C1=O)C2(C)C (stereo not given) | 2.74% |
| Cc1ccc(NC(=O)NC(=O)CSc2nnc(-c3ccc(OC(F)F)cc3)n2N)c(C)c1 | 47.6% (active) |
| O=C(Nc1ccc(F)cc1)c1cc2c(s1)CCCC2 | 6.13% |

| SMILES | Tm shift relative to glycine control |
| --- | --- |
| CCn1c(SC)nc(O)c(C(c2ccc(OC)c(O)c2)c2c(O)nc(SC)n(CC)c2=O)c1=O | -1.71% |
| Oc1ccc(-c2nc3ccccc3nc2-c2ccc(O)cc2O)c(O)c1 | -6.22% |
| CC(=O)c1ccccc1NC(=O)C1CC(=O)N(c2ccc3c(c2)OCCO3)C1 (stereo not given) | -0.26% |
| O=C(NCc1ccccc1Cl)C1CCCN1S(=O)(=O)c1ccc(F)cc1 (stereo not given) | 2.13% |
| Cc1oc(-c2ccccc2Cl)[n+]([O-])c1C | 0.65% |
| O=C(COC(=O)c1cccc(Br)c1)Nc1cccc2c1C(=O)c1ccccc1C2=O | 14.9% (active) |
| Nc1nonc1-n1nnc(C(=O)N/N=C/c2cc(Br)ccc2O)c1CSC1=NCCS1 | 11.5% (active) |
| C=CCn1c(SCc2ccc(Cl)c(Cl)c2)nnc1C(CO)NC(=O)c1ccc(OC)cc1 (stereo not given) | -6.08% |
| Cc1ccc(S(=O)(=O)N(C)c2ccc(OCC(=O)NC3=NCCS3)cc2)cc1 | -0.31% |
| O=C(c1cc2ccccc2o1)N1CCN(Cc2ccccc2)CC1 | 0.09% |
| O=C(Nc1ccccc1-c1ccccc1)c1ccccc1[N+](=O)[O-] | -0.71% |
| C=C(C)C1CC=C(C)/C(=N/NC(=O)CCCNc2cccc(C)c2)C1 (stereo not given) | -0.09% |
| O=C(COC(=O)CCc1c[nH]c(=O)[nH]1)Nc1ccccc1Cl | 1.15% |
| COc1ccc(NS(=O)(=O)c2ccc(NC(=O)c3ccc(N(C)S(C)(=O)=O)cc3)cc2)cc1 | -0.38% |
| CCCCc1cc(=O)oc2cc(C)cc(OCc3nn[nH]n3)c12 | 14.2% (active) |
| CC(C)(C)c1ccc(/C=C/C(=O)NCCCn2ccnc2)cc1 | -0.74% |
| O=C(NC(Nc1nc2ccc([N+](=O)[O-])cc2s1)(C(F)(F)F)C(F)(F)F)c1ccccc1 | 6.26% |
| CCOc1cc(/C=N/O)ccc1OCc1ccccc1F | -0.35% |
| Cc1ccc(N2CC(C(=O)NCCS(=O)(=O)N3CCN(c4ccccc4)CC3)CC2=O)cc1 (stereo not given) | 0.09% |
| O=C(COC(=O)c1ccco1)Nc1ccc(Cl)cn1 | -4.19% |
| COc1ccccc1N(CC(=O)Nc1c(C)n(C)n(-c2ccccc2)c1=O)S(=O)(=O)c1ccccc1 | -1.61% |
